Measured values reported in PubChem BioAssay (EPA / NIEHS).
Results filed as inconclusive are left out. The source made the active and inactive calls. Rule for the calls: active = hit-call score of the fitted dose curve at least 0.9, where 1 is the maximum; inconclusive = response in the unintended direction; inactive = score below 0.9.

Experiments:
[1] = biological target: human Ephrin type-A Receptor 1 (EphA1), EPHA1 (gene 2041) (UniProt P21709); experiment: NVS_ENZ_hEphA1: NovaScreen (NVS) Enzymatic Assay for human Ephrin type-A Receptor 1 (EphA1) (AID 2283158);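 note: activity is signal loss versus DMSO meaning EphA1 kinase inhibition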
How it was run: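 Fluorescent substrate conversion, resolved by mobility-shift separation, measured 1 hour post-dosing using recombinant enzyme; signal loss relative to DMSO baseline. Single-concentration duplicates at 25 uM preceded singleton concentration series topping at 50 uM.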

[2] = biological target: human Phosphodiesterase 10 (PDE10), PDE10A (gene 10846) (UniProt Q9Y233); experiment: NVS_ENZ_hPDE10: NovaScreen (NVS) Enzymatic Assay for human Phosphodiesterase 10 (PDE10) (AID 2283195)
How it was run: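 Readout is fluorescence intensity following electrophoretic mobility-shift separation, 1 h after dosing of isolated PDE10A protein. Hits meeting a preset threshold at 25 uM went to concentration series (max 50 uM), analysed relative to DMSO.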

[3] = biological target: human Phosphoinositide 3-kinase alpha (PI3Ka), PIK3CA (gene 5290) (UniProt P42336); experiment: NVS_ENZ_hPI3Ka: NovaScreen (NVS) Enzymatic Assay for human Phosphoinositide 3-kinase alpha (PI3Ka) (AID 2283196)
How it was run: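 Enzyme activity as fluorescence after mobility-shift separation of substrate and product, 1 h reaction, recombinant human PI3Kα; concentration-response to 50 uM max for chemicals passing a 25 uM duplicate screen.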

[4] = biological target: human Matrix Metalloproteinase-9 (MMP9), MMP9 (gene 4318) (UniProt P14780); experiment: NVS_ENZ_hMMP9: NovaScreen (NVS) Enzymatic Assay for human Matrix Metalloproteinase-9 (MMP9) (AID 2283190);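 note: cell-free recombinant MMP9 protease activity read by fluorescent substrate signal; active means inhibition seen as loss of fluorescence signal versus DMSO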
How it was run: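 Cell-free fluorescence-intensity enzyme activity assay using extracted protein, read 1 h after dosing. Loss of signal versus DMSO baseline indicates inhibition; primary screen in duplicate at 25 uM, actives followed up in concentration series.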

[5] = biological target: human Beta-secretase (BACE), BACE1 (gene 23621) (UniProt P56817); experiment: NVS_ENZ_hBACE: NovaScreen (NVS) Enzymatic Assay for human Beta-secretase (BACE) (AID 2283140);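 note: hits are inhibitors that reduce fluorescent substrate signal versus DMSO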
How it was run: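 Enzyme activity of SF9-produced BACE1 is measured cell-free by fluorescence, 1 hour post dosing, normalised to DMSO. Screening used 25 uM in duplicate, with concentration-response follow-up for actives.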

[6] = biological target: Muscarinic acetylcholine receptor M2 (Homo sapiens) (UniProt P08172); experiment: NVS_GPCR_hM2: NovaScreen (NVS) G Protein-Coupled Receptor Assay for human Muscarinic, M2 Receptor (AID 2283273)
How it was run: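 Radioligand competition binding, cell-free, receptor from CHO; 1 h incubation; scintillation detection. Primary testing at 25 uM in duplicate.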

[7] = biological target: guinea pig Opioid, Kappa 1 Receptor (OpiateK), OPRK1 (gene 100135587) (UniProt P41144); experiment: NVS_GPCR_gOpiateK: NovaScreen (NVS) G Protein-Coupled Receptor Assay for guinea pig Opioid, Kappa 1 Receptor (OpiateK) (AID 2283252);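 note: radioligand displacement from kappa opioid receptor in guinea pig cerebellar membranes; active means reduced radioligand binding relative to DMSO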
How it was run: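 Radioligand competition binding using guinea pig cerebellum membrane fraction; 2 h exposure; filter radiodetection. Single concentration 25 uM (duplicate), follow-up concentration-response for actives.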

[8] = biological target: human Neurokinin, NK2 Receptor, TACR2 (gene 6865) (UniProt P21452); experiment: NVS_GPCR_hNK2: NovaScreen (NVS) G Protein-Coupled Receptor Assay for human Neurokinin, NK2 Receptor (AID 2283278);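 note: actives reduce bound radioligand signal relative to DMSO baseline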
How it was run: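 Cell-free radioligand binding using receptor protein extracted from CHO cells; readings taken 4 hours after chemical dosing by filter-based scintillation counting. Primary screen ran single concentration (25 uM) in duplicate; actives followed up in concentration series, loss-of-signal versus DMSO baseline.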

[9] = biological target: sheep Cyclooxygenase-1 (Cox1), PTGS1 (gene 443551) (UniProt P05979); experiment: NVS_ENZ_oCOX1: NovaScreen (NVS) Enzymatic Assay for sheep Cyclooxygenase-1 (Cox1) (AID 2283239);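 note: actives reduce cyclooxygenase activity so potencies are for inhibitors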
How it was run: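 Colorimetric enzyme readout using sheep seminal-vesicle cyclooxygenase-1, measured 0.66 h post-dosing. Single-concentration duplicates at 25 uM first, then concentration series for actives, with DMSO as baseline and plate controls.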

[10] = biological target: human Caspase 5 (CASP5), CASP5 (gene 838) (UniProt P51878); experiment: NVS_ENZ_hCASP5: NovaScreen (NVS) Enzymatic Assay for human Caspase 5 (CASP5) (AID 2283137)
How it was run: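 Caspase 5 enzyme activity, detected as fluorescence signal loss, is measured in a biochemical format using E. coli-expressed protein. Reading occurs 2 hours post-dosing. Screening runs at 25 uM, with confirmed actives titrated to 50 uM maximum.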

[11] = biological target: human Dual Specificity Protein Phosphatase 3 (DUSP3), DUSP3 (gene 1845) (UniProt P51452); experiment: NVS_ENZ_hDUSP3: NovaScreen (NVS) Enzymatic Assay for human Dual Specificity Protein Phosphatase 3 (DUSP3) (AID 2283152);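 note: phosphatase activity of recombinant human DUSP3 on a fluorogenic substrate without cells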
How it was run: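 Cell-free fluorescence-intensity enzyme activity assay with recombinant protein and substrate; loss of signal fitted relative to DMSO baseline. Primary screen in duplicate at 25 uM, actives then run in concentration series; measured 0 h after dosing.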

[12] = biological target: human Esterase Plasma (ES), BCHE (gene 590) (UniProt P06276); experiment: NVS_ENZ_hES: NovaScreen (NVS) Enzymatic Assay for human Esterase Plasma (ES) (AID 2283157)
How it was run: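 Screening ran at 25 uM in duplicate, followed by singleton concentration series reaching 50 uM for actives. Human plasma protein, colorimetric detection, 0.25 h exposure, DMSO negative control.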

[13] = biological target: D(1A) dopamine receptor (Homo sapiens) (UniProt P21728); experiment: NVS_GPCR_hDRD1: NovaScreen (NVS) G Protein-Coupled Receptor Assay for human Dopamine Receptor D1 (DRD1) (AID 2283269)
How it was run: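 Cell-free competition with radioligand, filter-trapped and scintillation-counted 1 h post-dose, using HEK293-derived human D1 preparation. Duplicate single-point testing at 25 uM first, then concentration series for actives; DMSO served as baseline, loss-of-signal scored.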

[14] = biological target: human Opioid Receptor Mu (Opiate Mu), OPRM1 (gene 4988) (UniProt P35372); experiment: NVS_GPCR_hOpiate_mu: NovaScreen (NVS) G Protein-Coupled Receptor Assay for human Opioid Receptor Mu (Opiate Mu) (AID 2283290);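 note: hits lower bound tracer signal versus DMSO meaning displacement of the ligand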
How it was run: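 Primary screen in duplicate at 25 uM, with actives followed in concentration series. CHO-derived receptor membranes, cell-free; bound radioligand read by scintillation counting after filtration at 2.5 h, decrease scored against DMSO.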

Chain of human Beta-secretase (BACE), BACE1 (gene 23621) (P56817 whole entry, looked up): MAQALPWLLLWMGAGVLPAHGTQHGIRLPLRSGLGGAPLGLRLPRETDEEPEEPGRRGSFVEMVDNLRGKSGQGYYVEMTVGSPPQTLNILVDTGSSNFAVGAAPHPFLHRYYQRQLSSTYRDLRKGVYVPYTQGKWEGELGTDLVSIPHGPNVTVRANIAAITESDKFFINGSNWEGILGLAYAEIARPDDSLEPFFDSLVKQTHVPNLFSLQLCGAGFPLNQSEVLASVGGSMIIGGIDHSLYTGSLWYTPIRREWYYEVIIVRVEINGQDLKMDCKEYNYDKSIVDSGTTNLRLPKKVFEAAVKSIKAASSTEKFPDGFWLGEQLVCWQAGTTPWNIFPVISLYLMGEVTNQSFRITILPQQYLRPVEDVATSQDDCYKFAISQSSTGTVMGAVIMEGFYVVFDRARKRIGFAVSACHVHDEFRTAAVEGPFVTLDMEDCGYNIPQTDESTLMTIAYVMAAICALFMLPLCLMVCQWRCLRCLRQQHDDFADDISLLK
Chain of human Phosphodiesterase 10 (PDE10), PDE10A (gene 10846) (Q9Y233 whole entry, looked up): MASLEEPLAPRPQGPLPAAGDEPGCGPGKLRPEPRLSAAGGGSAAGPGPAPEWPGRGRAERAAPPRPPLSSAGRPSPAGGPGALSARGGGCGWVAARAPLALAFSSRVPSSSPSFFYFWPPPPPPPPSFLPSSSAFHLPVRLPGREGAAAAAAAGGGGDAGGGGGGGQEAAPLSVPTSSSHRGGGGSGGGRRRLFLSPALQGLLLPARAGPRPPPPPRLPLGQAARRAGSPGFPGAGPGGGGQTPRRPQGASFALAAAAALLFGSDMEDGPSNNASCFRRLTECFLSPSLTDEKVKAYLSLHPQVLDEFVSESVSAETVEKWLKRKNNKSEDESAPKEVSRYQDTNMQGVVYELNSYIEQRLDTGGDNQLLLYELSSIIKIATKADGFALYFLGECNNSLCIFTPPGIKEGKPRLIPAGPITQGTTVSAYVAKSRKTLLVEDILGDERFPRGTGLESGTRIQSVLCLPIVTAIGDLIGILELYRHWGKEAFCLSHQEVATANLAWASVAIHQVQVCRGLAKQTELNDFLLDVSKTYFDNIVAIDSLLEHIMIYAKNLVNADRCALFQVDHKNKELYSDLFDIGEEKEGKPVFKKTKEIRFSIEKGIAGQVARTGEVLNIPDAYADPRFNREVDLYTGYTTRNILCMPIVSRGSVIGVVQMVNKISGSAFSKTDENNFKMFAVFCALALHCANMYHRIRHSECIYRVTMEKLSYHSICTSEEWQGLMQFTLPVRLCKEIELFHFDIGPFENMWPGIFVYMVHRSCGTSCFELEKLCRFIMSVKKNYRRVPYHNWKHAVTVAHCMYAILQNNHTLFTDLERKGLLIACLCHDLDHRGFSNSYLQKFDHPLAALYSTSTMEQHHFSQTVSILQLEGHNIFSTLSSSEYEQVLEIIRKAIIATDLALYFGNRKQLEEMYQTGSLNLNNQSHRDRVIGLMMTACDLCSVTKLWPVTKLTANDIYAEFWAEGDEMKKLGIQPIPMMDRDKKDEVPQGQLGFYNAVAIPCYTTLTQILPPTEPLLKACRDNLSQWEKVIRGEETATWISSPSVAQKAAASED
Chain of Muscarinic acetylcholine receptor M2 (Homo sapiens) (P08172 whole entry, looked up): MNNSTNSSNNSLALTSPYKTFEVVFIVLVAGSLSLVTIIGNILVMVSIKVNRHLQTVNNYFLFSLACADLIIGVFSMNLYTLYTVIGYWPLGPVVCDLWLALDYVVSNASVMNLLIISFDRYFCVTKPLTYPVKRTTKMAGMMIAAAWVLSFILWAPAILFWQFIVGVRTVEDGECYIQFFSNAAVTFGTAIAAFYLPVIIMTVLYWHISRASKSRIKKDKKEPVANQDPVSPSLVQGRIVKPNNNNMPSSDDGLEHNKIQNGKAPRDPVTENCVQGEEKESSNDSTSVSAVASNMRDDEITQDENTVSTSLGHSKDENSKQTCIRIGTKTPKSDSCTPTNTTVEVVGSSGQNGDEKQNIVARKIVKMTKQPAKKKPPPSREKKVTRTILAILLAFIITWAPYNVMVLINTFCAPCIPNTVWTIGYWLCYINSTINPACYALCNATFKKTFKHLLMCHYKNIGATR
Chain of human Ephrin type-A Receptor 1 (EphA1), EPHA1 (gene 2041) (P21709 whole entry, looked up): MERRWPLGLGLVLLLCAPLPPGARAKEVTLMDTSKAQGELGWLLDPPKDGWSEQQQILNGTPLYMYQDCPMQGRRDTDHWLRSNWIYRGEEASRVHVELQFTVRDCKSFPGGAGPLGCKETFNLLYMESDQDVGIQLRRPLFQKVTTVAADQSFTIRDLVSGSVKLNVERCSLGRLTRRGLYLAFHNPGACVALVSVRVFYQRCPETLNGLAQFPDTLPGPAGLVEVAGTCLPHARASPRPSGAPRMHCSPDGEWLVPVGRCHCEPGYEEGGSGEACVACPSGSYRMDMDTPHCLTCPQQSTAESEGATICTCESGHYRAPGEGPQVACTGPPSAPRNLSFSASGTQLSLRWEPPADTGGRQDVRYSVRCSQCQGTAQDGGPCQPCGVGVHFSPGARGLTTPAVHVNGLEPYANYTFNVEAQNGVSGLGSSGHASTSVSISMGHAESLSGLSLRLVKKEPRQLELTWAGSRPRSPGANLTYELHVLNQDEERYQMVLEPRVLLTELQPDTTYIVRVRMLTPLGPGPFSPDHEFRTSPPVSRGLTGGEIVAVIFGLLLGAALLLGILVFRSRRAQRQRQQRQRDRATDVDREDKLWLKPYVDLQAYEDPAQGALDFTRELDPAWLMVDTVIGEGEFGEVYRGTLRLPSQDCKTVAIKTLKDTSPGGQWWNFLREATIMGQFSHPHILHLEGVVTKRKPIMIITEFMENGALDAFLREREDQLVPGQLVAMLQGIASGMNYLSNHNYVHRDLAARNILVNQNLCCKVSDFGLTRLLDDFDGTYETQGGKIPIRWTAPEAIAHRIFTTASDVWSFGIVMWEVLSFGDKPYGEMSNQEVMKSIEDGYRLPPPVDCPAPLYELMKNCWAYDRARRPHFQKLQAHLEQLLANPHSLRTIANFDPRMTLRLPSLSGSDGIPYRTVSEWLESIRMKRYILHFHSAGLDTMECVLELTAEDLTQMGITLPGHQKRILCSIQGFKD
Chain of human Caspase 5 (CASP5), CASP5 (gene 838) (P51878 whole entry, looked up): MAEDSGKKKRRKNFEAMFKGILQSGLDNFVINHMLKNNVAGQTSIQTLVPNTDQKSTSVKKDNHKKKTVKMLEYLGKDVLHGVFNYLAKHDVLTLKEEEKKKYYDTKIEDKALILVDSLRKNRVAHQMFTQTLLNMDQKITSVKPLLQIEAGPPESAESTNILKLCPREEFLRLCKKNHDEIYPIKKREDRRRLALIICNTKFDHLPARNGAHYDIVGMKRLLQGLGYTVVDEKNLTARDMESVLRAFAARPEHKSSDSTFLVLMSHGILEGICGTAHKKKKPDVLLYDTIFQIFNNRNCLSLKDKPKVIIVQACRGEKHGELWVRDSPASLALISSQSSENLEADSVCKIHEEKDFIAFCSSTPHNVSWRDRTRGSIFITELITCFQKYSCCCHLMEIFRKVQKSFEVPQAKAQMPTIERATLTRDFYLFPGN
Chain of human Matrix Metalloproteinase-9 (MMP9), MMP9 (gene 4318) (P14780 whole entry, looked up): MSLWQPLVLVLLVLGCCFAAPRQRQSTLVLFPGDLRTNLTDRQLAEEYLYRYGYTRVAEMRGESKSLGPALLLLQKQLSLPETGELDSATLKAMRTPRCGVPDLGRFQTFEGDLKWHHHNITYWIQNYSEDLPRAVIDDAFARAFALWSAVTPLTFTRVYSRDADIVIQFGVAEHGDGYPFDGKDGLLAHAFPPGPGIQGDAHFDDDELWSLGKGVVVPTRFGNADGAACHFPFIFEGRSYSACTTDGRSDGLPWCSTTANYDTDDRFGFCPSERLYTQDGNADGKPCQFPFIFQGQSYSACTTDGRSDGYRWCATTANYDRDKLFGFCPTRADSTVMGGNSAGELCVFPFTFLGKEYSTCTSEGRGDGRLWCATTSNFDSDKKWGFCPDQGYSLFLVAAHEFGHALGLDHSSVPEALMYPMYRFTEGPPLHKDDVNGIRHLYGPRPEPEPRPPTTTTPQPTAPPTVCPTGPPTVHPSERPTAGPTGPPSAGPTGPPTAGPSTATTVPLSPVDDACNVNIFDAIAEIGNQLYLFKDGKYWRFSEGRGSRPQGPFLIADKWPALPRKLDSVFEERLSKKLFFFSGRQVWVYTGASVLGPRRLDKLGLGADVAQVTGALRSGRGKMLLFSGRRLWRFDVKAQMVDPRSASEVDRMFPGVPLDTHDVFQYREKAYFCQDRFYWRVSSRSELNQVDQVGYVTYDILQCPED
Chain of sheep Cyclooxygenase-1 (Cox1), PTGS1 (gene 443551) (P05979 whole entry, looked up): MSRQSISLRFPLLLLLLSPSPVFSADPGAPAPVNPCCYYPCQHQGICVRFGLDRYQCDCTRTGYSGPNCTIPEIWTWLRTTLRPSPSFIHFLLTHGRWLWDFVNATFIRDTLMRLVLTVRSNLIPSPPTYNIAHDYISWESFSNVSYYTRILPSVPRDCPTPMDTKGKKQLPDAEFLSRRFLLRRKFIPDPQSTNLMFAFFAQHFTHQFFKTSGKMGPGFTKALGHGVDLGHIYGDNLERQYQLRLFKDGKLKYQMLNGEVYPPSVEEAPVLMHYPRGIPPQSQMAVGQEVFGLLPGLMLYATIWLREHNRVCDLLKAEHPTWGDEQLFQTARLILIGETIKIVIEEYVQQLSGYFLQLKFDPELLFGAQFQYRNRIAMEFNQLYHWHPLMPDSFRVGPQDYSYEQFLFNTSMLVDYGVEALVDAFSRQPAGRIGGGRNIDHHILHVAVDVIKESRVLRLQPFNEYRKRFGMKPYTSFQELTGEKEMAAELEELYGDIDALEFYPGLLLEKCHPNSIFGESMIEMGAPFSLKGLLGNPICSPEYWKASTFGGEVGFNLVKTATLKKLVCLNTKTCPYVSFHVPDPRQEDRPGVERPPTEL
Chain of human Dual Specificity Protein Phosphatase 3 (DUSP3), DUSP3 (gene 1845) (P51452 whole entry, looked up): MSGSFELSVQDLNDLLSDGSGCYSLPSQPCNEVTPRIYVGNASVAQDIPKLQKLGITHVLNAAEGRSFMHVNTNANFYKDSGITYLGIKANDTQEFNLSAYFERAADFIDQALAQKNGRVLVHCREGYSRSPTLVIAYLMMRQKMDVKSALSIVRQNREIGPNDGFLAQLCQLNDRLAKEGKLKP

SMILES: C#C[C@]1(O)CC[C@H]2[C@@H]3CCC4=Cc5oncc5C[C@]4(C)[C@H]3CC[C@@]21C
- outcome [1]: inactive
- outcome [2]: inactive
- outcome [3]: inactive

SMILES: CCO[Si](CCCS)(OCC)OCC
- outcome [1]: inactive
- AC50 [4]: 1.65 µM (active)
- AC50 [2]: 32.1 µM (active)
- outcome [3]: inactive

SMILES: Cc1ccc(Nc2ccc(O)c3c2C(=O)c2ccccc2C3=O)cc1
- AC50 [5]: 6.25 µM (active)
- AC50 [4]: 2.18 µM (active)

SMILES: CC(C)[C@H]1CC[C@@H](C)CC1=O
- outcome [1]: inactive

SMILES: COC(=O)OC
- outcome [1]: inactive
- outcome [2]: inactive
- outcome [3]: inactive
- outcome [6]: inactive

SMILES: O=C=NC1CCC(CC2CCC(N=C=O)CC2)CC1 (stereo not drawn)
- AC50 [5]: 8.32 µM (active)
- AC50 [4]: 2.17 µM (active)
- outcome [2]: inactive
- outcome [3]: inactive
- AC50 [7]: 29.3 µM (active)
- AC50 [6]: 9.37 µM (active)
- outcome [8]: inactive

SMILES: CC(C)[C@@H]1CC[C@@H](C)CC1=O
- outcome [1]: inactive
- outcome [9]: inactive

SMILES: N#Cc1ccccc1
- outcome [5]: inactive
- outcome [3]: inactive

SMILES: CC(=O)OCCOC(C)=O
- AC50 [4]: 14.9 µM (active)

SMILES: Nc1cc(N)cc(C(=O)O)c1
- AC50 [10]: 19900 nM (active)
- AC50 [6]: 38.1 µM (active)

SMILES: O=C1OC2(c3cc(Br)c(O)c(Br)c3Oc3c2cc(Br)c(O)c3Br)c2c(Cl)c(Cl)c(Cl)c(Cl)c21
- AC50 [10]: 552 nM (active)
- AC50 [11]: 6.67 µM (active)
- outcome [12]: inactive
- AC50 [3]: 1.86 µM (active)
- AC50 [9]: 8.68 µM (active)
- AC50 [13]: 423 nM (active)
- AC50 [8]: 1.27 µM (active)
- AC50 [14]: 96.1 nM (active)

SMILES: O=[N+]([O-])c1cc(C(F)(F)F)ccc1Cl
- outcome [1]: inactive
- AC50 [2]: 35 µM (active)

SMILES: OC1C(O)C(O)C(O)C(O)C1O (stereo not drawn)
- outcome [1]: inactive
- outcome [2]: inactive

SMILES: CC(C)Oc1ccccc1O
- outcome [1]: inactive

SMILES: CCCCC/C=C/C=C/C=O
- AC50 [10]: 627 nM (active)
- AC50 [5]: 25 µM (active)
- AC50 [11]: 9.31 µM (active)
- outcome [1]: inactive
- AC50 [4]: 25 µM (active)
- outcome [2]: inactive
- outcome [3]: inactive
